# A selection: hits, their analogues and other compounds. The true share with any hit is near 7.4%.
# SNCA expr inh – SNCA gene expression inhibition; HEK-293 SNCA-luciferase knock-in, luminescence, 24 h; Potency, µM (titrated, usually from 57.2 µM), for the others: top-dose activity change, negative = inhibition, actives largely listed as inhibitors; 140,000 compounds, 0.17% hits; AID 1671194;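 note: plate controls were DMSO cells for no effect and cell-free wells for full effect; nearly all actives have a fitted effect of over 45% in size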
# 3T3 cytotox – kills NIH 3T3 cells. NIH 3T3 viability, CellTiter-Glo ATP luminescence, 48-72 h. 94,000 compounds, 4.3% hits. Potency, µM (doses to about 96.7 µM), for the others: at the highest dose activity change, negative = cytotoxicity, actives largely listed as inhibitors. AID 1345082; note: nearly all actives have a fitted effect of over 55% in size
#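 Cytotoxicity was measured by CellTiter-Glo ATP luminescence after 48 or 72 h compound exposure at 37 °C. Mouse NIH 3T3 fibroblasts were seeded at 400 cells/well and dosed by 23 nL pin transfer.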
# SNCA viab count – reduces viability of HEK-293 SNCA reporter cells; HEK-293-SNCA-luc viability, GF-AFC fluorescence, 24 h; Potency, µM (titrated, usually from 57.1 µM), inactives show at the highest dose activity change, negative = cytotoxicity, usual class: cytotoxic; 150,000 compounds, 0.12% hits; AID 1671193;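 note: 0% = DMSO-treated cells and -100% = medium-only wells without cells; nearly all actives have a fitted effect of over 30% in size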
#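 HEK-293-SNCA-luc cells (1500/well) plated 24 h, then exposed 24 h to a dilution series; GF-AFC added 30 min at 37C, fluorescence 405/540 nm; normalised to medium-only and DMSO wells, Hill fit.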
# Luciferase inh – inhibitors of firefly (Photinus pyralis) luciferase. 76,000 compounds, 2.5% hits. purified P. pyralis luciferase, luminescence, biochemical. AID 1347043. Potency, µM (highest dose often 115 µM), most hits filed as inhibitors. P08659; note: nearly all actives have a fitted effect of over 65% in size
#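 Luminescence read by CCD imaging after purified firefly luciferase (10nM final) was added to substrate buffer holding 10uM D-luciferin and 10uM ATP, pH 7.5, pre-dosed with compound.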
# NPR1 antag – blocks ANP-stimulated signaling of human Npr1 receptor; 76,000 compounds, 1.6% hits; AID 1347048; HEK293 hNpr1 GloSensor cGMP, ANP-stimulated luminescence; Potency, µM (top dose mostly 46.3 µM), for the others: at the top dose activity change, negative = inhibition, most hits filed as inhibitors; P16066; calls by dose curve; note: nearly all actives have a fitted effect of over 60% in size
# Target sequence (P16066 whole entry, looked up): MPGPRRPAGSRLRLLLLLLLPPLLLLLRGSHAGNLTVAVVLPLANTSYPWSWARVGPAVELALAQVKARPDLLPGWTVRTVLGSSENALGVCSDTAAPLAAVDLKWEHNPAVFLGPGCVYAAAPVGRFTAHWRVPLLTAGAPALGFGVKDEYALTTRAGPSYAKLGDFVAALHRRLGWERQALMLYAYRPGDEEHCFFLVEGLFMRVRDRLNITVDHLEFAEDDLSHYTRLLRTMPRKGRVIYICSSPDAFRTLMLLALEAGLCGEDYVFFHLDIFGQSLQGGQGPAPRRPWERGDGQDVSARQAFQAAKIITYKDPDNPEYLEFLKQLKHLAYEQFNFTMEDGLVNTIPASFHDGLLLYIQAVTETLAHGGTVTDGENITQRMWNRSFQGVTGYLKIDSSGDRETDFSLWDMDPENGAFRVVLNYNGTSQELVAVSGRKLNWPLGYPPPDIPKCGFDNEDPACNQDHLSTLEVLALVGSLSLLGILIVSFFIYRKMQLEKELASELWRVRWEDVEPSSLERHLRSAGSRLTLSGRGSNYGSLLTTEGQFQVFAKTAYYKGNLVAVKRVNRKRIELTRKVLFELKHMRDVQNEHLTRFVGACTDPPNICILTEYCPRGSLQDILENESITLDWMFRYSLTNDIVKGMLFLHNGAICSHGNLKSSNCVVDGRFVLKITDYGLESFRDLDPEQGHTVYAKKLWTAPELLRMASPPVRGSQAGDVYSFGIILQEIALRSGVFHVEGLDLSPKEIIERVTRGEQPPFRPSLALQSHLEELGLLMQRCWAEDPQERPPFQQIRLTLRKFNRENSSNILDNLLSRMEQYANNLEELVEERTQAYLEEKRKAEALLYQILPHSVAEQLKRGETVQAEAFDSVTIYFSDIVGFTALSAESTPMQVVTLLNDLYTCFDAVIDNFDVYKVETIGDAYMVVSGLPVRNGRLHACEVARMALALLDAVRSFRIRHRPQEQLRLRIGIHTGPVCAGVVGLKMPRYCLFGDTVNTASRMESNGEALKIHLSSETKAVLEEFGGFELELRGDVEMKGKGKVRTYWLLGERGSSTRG
#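 HEK293 cells stably expressing human Npr1 and cGMP GloSensor pGS-40F, loaded 2 h with 2% GloSensor reagent, given compound 30 min at room temperature. Luminescence read before and 20 min after 0.1 nM hNppA.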
# HEK cytotox – kills HEK 293 cells. 94,000 compounds, 6.6% hits. Potency, µM (doses to about 115 µM), for inactives: top-dose activity change, negative = cytotoxicity, actives largely listed as inhibitors. AID 1345083. HEK 293 viability, ATP luminescence (CellTiter-Glo), 48-72 h; note: nearly all actives have a fitted effect of over 60% in size
#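 ATP-coupled CellTiter-Glo luminescence served as viability read-out, recorded 10 min after reagent addition at room temperature. HEK 293 cells, 250 cells/well, had been incubated with pintool-transferred compound for 48 or 72 hr at 37 degree Celsius.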
# * marks the source's active call; other numbers are inactive results; i = inactive; ? = inconclusive; . = not tested or not shown; ! = a repeat was not active; [ ] = dose if it differs, or a comment. Unless noted, calls come from the whole dose curve; as a rule, active = well fitted curve in the direction sought with a large enough effect; inconclusive = small, poorly fitted or top-dose-only effect, or another doubt; inactive = no such curve, though single readings can be large; an effect the other way counts as inactive or inconclusive. Unless noted, % is set by controls: 0 for no effect and ±100 for the full control effect; potency is the fitted concentration of half-maximal effect.
SMILES,SNCA expr inh,3T3 cytotox,SNCA viab count,Luciferase inh,NPR1 antag,HEK cytotox
COc1ccccc1-c1cccc(CN2CCCC(C(=O)N3CCCCC3)C2)c1 (stereo unspecified),-6.4%,?,-13.8%,.,.,79.4µM*
CCn1ncc(N2CCCC(CC(=O)NCc3ccccc3)C2)cc1=O (stereo unspecified),16.2%,-15.3%,-8.3%,i,-1.5%,?
CC(C)C[C@@H]1N[C@H](C(=O)NC2CCC2)Cc2c[nH]c3cccc1c23,?,50.1µM*,-18.4%[87.6 µM],i,3.4%[70.6 µM],44.7µM*
CSc1ccc(-c2cccc(CN3CCC(N[S+](=O)([O-])c4cccc(C(F)(F)F)c4)CC3)c2)cc1,.,10µM*,.,.,.,12.6µM*
C[S+](=O)([O-])N1CCCC1C(=O)N1CCC(N2Cc3ccccc3C2=O)CC1 (stereo unspecified),-9.5%,3.4%,-2.0%,.,.,-2.1%
Cc1ccc(Oc2c(CCC(=O)NC(C)C)c(C)nn2-c2ccccc2)cc1,-11.5%,?,-7.3%,i,-2.7%,?
OC[C@@H]1CN(C2CCC2)C[C@H]1c1nc(-c2ccncc2)no1,138.5%,-2.8%,-5.9%,44.7µM*,2.5%,-15.5%
O=C(NC1CCCC1)N1CCC(c2nn(-c3ccccn3)c(=O)[nH]2)CC1,?,-15.5%,-1.9%,.,.,i
c1ccc(CN(C2CCOCC2)C2CN(Cc3cncs3)C2)cc1,6.3%,-15.3%,12.3%,.,.,-5.7%
CC(=O)Nc1cccc(-c2cnc3n[nH]c(-c4sccc4C)c3n2)c1,30.0%[87.6 µM],?,?,?,?,31.6µM*
Cn1ccnc1-c1ccc(N2CCCC(CO)(CCOc3ccccc3)C2)nn1 (stereo unspecified),-40.4%,?,?,i,?,31.6µM*
CC(C)c1nc2c(c(-c3ccc(Cl)cc3)n1)CN(C(=O)C(C)(C)C)CC2,-10.9%,?,-15.6%,.,.,39.8µM*
COc1ccc(Nc2nc(-c3c(C)noc3C)cc3cc(CN(C)C)oc23)cn1,11.2%[87.6 µM],79.4µM*,?,i,-1.2%[70.6 µM],79.4µM*
O=C(Nc1cccc(Br)c1)N1CCC2(CC1)SCC(=O)N2Cc1ccco1,4.9%,15.8µM*,7.5%,?,?,28.2µM*
COc1ccc(C(=O)N2CCCC2C(=O)N2CCC(c3nc4ccncc4[nH]3)CC2)cc1 (stereo unspecified),7.6%,-10.4%,3.1%,.,.,3.4%
CS(=O)(=O)N(Cc1ccccn1)C1CN(C(=O)c2ccoc2)C1,-10.1%,-1.8%,1.1%,.,.,-1.2%
O=C(c1cccc(O)c1)N1CC=C(c2cnc3cnc(-c4ccccc4)cn23)CC1,-22.4%[87.6 µM],?,-1.2%[87.6 µM],i,-20.5%[70.6 µM],100µM*
Cc1ccc(C2Cn3nnc(C(=O)N4CCC(C(=O)Nc5ccc(F)c(F)c5)CC4)c3CO2)cc1 (stereo unspecified),64.0%,-15.3%,-1.8%,39.8µM*,0.0%,?
CNC(=O)c1cc(C)nc2onc(C3CCCN(C(=O)c4ccccc4)C3)c12 (stereo unspecified),.,-12.9%,.,.,.,-1.1%
CC1(c2ccccc2)N(Cc2ccccc2)C(=O)OC12CCN(C(=O)Cc1cccc(F)c1)CC2 (stereo unspecified),?,10µM*,-25.2%,i,-8.8%,?
O=C(Nc1cccc(-n2cccn2)c1)C1CCCN(Cc2cccc(F)c2F)C1 (stereo unspecified),-0.6%,?,-10.9%,i,-14.4%,31.6µM*
CC(C)c1noc(CN(C)C(=O)c2csc3nc(-c4ccc(F)cc4)cn23)n1,-18.4%,?,-10.1%,i,?,44.7µM*
CCCc1nc(C)c2c(=O)[nH]c(-c3cc(S(=O)(=O)N4CCN(CC)CC4)ccc3OCC)nn12,?,.,27.1µM*!,.,.,.
O=C(NCc1ccccc1Cl)C1CCN(c2nccc(Nc3ccccc3F)n2)CC1,21.6%,39.8µM*,5.6%[12.5 µM],.,.,?
Cn1cc(-c2cnc3[nH]cc(CC(=O)NC4CCC4)c3c2)cn1,24.1%[87.6 µM],31.6µM*,0.9%[87.6 µM],i,-2.3%[70.6 µM],?
SMILES,SNCA expr inh,3T3 cytotox,SNCA viab count,Luciferase inh,NPR1 antag,HEK cytotox
CN(C)c1cccc(C(=O)N2CCC(c3n[nH]c(=O)n3-c3ccccc3)CC2)c1,132.5%,-19.6%,-7.3%,31.6µM*,0.0%,3.8%
O=C(c1ccc(Cl)cc1)N1CCc2sc(C(=O)N3CCOCC3)cc2C1,-15.9%,?,5.1%,i,0.2%,?
CC(=O)N[C@@H]1C=C(C(=O)NCCC(N)=O)C[C@@H](O)[C@@H]1O,11.2%[87.6 µM],-8.1%[174 µM],3.1%[87.6 µM],i,6.0%[70.6 µM],-11.9%[230 µM]
CCc1cccc(NC(=O)C2(Cc3ccccc3)CCCCC(=O)N2)c1 (stereo unspecified),25.2%,-12.0%,-10.0%,.,.,?
COc1ccccc1C(=O)NC[C@@H]1C=C(C)[C@H](Cc2nc3ccccc3[nH]2)C[C@H]1C(C)C,?,31.6µM*,?,i,?,?
Cc1nc(CN2CC3(CCN(C)C3)c3cc(C(=O)NCc4ccccc4)ccc32)cs1 (stereo unspecified),6.3%[87.6 µM],?,-5.9%[87.6 µM],i,-7.3%[70.6 µM],112µM*
COCc1cc(=O)n(CC(=O)Nc2cccc(OC)c2)c(N2CCOCC2)n1,4.0%,-10.5%,-9.7%,i,-0.4%,0.9%
COc1cc(OC)cc(C(=O)NC2CCCN(c3cc(-c4ccc(F)cc4)[nH]n3)C2)c1 (stereo unspecified),-1.2%,?,-3.4%,?,-12.0%,44.7µM*
FC(F)(F)c1cccc(CN2CCOC[C@H](Oc3ccccc3)C2)c1,?,?,6.0%[87.6 µM],i,1.6%[70.6 µM],?
O=c1n(-c2ccc([N+](=O)[O-])cc2)nc2n1CCN(Cc1cccc3ccccc13)C2,-17.3%,?,7.2%,i,-19.6%,?
CN(C)c1cccc(C(=O)NC2CCN(c3cc(-c4cccs4)[nH]n3)C2)c1 (stereo unspecified),136.1%,?,-3.0%,31.6µM*,-21.4%,?
CN1c2cc(C(=O)Nc3ccc(F)c(Cl)c3)ccc2C(=O)N2CCCCC21 (stereo unspecified),114.7%,?,11.5%[12.5 µM],i,0.2%,?
COCC1CN(C2CCC2)CC12CCN(C(=O)c1ccccc1C)CC2 (stereo unspecified),9.8%,?,2.5%,i,-16.9%,?
COc1ccc(-c2cc(C(=O)NCCc3ccc(Cl)cc3)c3cnn(C)c3n2)cc1,-8.4%,-12.4%,7.0%,.,.,-6.7%
O=C(NC1CCCCC1)C1CCCN1C(=O)c1cccc(-c2cccnc2)c1 (stereo unspecified),.,-22.9%,.,.,.,-15.7%

# Source: PubChem
